PubChem BioAssay AID624483 (NMMLSC, 2012)
About 11,000 (3.1%) of roughly 360,000 compounds were called active. About 2% were inconclusive and are not listed. No stated cut-off is given here; in the data, active means fluorescence intensity above about 16000; inconclusive means no clear call, values can overlap the other calls; inactive means below that. What follows is part of a selection rich in actives, with near analogues and random picks from the rest.

Experiment: counter-screen for toxin protease inhibitors: compound fluorescence, primary screen, artefact control for toxin protease inhibitor project, biochemical, multiplex microsphere, HTS (AID 624483)
Conditions: compound autofluorescence counterscreen, microsphere flow cytometry; active compounds read high
In the case of `COc1ccc(CNc2nc(NCc3ccc(OC)cc3)c3ncn(C4CCCC4)c3n2)cc1`, the fluorescence intensity is reported as 4490 (inactive).
With `CC(C)(O)C#Cc1ccc(CNC[C@H]2O[C@@H](n3cnc4c(=O)[nH]c(N)nc43)[C@H](O)[C@@H]2O)s1` the fluorescence intensity was 6310 (inactive).
With `O=C(CC(=O)c1cccnc1)c1ccccc1` the fluorescence intensity was 3800 (inactive).
For `Cc1cccc(C)c1N1CCN(S(=O)(=O)N2CCCCC2)CC1`, the fluorescence intensity was 3490 (inactive).
With `COCCCn1c(=O)/c(=C/c2ccccc2OC(C)C)s/c1=C(\C#N)C(=O)Nc1ccc(C(=O)O)cc1` the fluorescence intensity was 4090 (inactive).
In the case of `O=C(Nc1ccc(Cl)cc1)c1csc([C@H]2C[C@H](O)[C@@H](CO)O2)n1`, the fluorescence intensity is reported as 2790 (inactive).
For `O=C(Cc1ccccc1)N/N=C/c1ccc(Cl)cc1Cl`, the fluorescence intensity was 23400 (active).
For `Cc1ccc(Cn2cc(CN3CC(N4CCN(C)CC4)CS3(=O)=O)nn2)cc1` (configuration not stated), the fluorescence intensity was 5630 (inactive).
With `Brc1ccc2nc(-c3ccccc3)c(Cc3ccccc3)n2c1` the fluorescence intensity was 6060 (inactive).
With `COc1ccc(Cn2c(=S)[nH]c3cc(C(=O)NCCCN4CCOCC4)ccc3c2=O)cc1` the fluorescence intensity was 5500 (inactive).
In the case of `Cc1ccn2c(=O)nc(SCC(=O)NCc3ccc4c(c3)OCO4)nc2c1`, the fluorescence intensity is reported as 5730 (inactive).
In the case of `CCOC(=O)c1ccc(N2C(=O)CC(N3CCN(C(=O)c4ccccc4)CC3)C2=O)cc1` (configuration not stated), the fluorescence intensity is reported as 2610 (inactive).
In the case of `Cc1ccc(C(=O)O)c(NC=O)c1OCc1ccccc1`, the fluorescence intensity is reported as 4160 (inactive).
With `Cn1cc(CCC(=O)NC2CC2)c2ccccc21` the fluorescence intensity was 3960 (inactive).
In the case of `O=C(NCC1CCCO1)c1cc2c(s1)CCCC2` (configuration not stated), the fluorescence intensity is reported as 8290 (inactive).
For `Cc1ccc(NC(=O)C(C)Sc2nnc(C3CC3)n2C2CC2)cc1S(=O)(=O)N1CCOCC1` (configuration not stated), the fluorescence intensity was 3820 (inactive).
With `CCc1nc2ccccc2c(C(=O)NCc2ccc(OC)cc2)c1C` the fluorescence intensity was 4980 (inactive).
With `CCNC(=S)N1CCN(C(=O)c2ccco2)CC1` the fluorescence intensity was 21900 (active).
In the case of `COc1ccc(CCNC(=O)c2ccc3c(c2)NC(=O)C(N2CCOCC2)S3)cc1OC` (configuration not stated), the fluorescence intensity is reported as 3710 (inactive).
With `CCCc1ccc(C(O)c2ncc(-c3cccc(OC)c3)[nH]2)cc1` (configuration not stated) the fluorescence intensity was 3420 (inactive).
For `O=C(/C=C/NCc1ccc(F)cc1)c1ccccc1`, the fluorescence intensity was 2490 (inactive).
With `O=C1CCC(C(=O)N2CCC(O)(c3ccccc3)CC2)CN1CCc1ccccc1` (configuration not stated) the fluorescence intensity was 5620 (inactive).
With `CN(CC(=O)NC1CCN(Cc2ccccc2)CC1)S(=O)(=O)c1ccc(Cl)s1` the fluorescence intensity was 4220 (inactive).
In the case of `COc1ccc(-n2ncc3c(N4CCc5ccccc54)ncnc32)cc1`, the fluorescence intensity is reported as 22400 (active).
With `O=C(NCCO)C(=O)NCC(c1ccc2c(c1)OCO2)N1CCN(c2ccc(F)cc2)CC1` (configuration not stated) the fluorescence intensity was 5880 (inactive).
For `CCC(=O)N(CCc1ccccc1)Cc1cc2cc(C)ccc2[nH]c1=O`, the fluorescence intensity was 3090 (inactive).
With `COc1ccc(CN(Cc2ccco2)S(=O)(=O)c2ccc(S(=O)(=O)N3CCCC3)cc2)cc1` the fluorescence intensity was 23600 (active).
With `COc1ccc(-c2cc(NC=O)c3ncc(-c4cc(OC)c(OC)c(OC)c4)n3c2)c(OC)c1` the fluorescence intensity was 3920 (inactive).
In the case of `CCOC(=O)Cn1c(SC)nc2sc3c(c2c1=O)CC(C)(C)OC3`, the fluorescence intensity is reported as 6860 (inactive).
For `CCOC(=O)N1CCC(NC(=O)CCc2ccccc2)CC1`, the fluorescence intensity was 3630 (inactive).
With `FC(F)(F)c1nnc2sc(-c3ccco3)nn12` the fluorescence intensity was 22400 (active).
For `CCN(CC(=O)Nc1ccc2c(c1)OCCO2)Cc1cc(=O)oc2cc(C)c(C)cc12`, the fluorescence intensity was 10100 (inactive).
With `COc1cc(NC(=O)C2=CC(c3ccco3)=NS(=O)(=O)N2C)cc(OC)c1OC` the fluorescence intensity was 4170 (inactive).
For `COc1ccc(C2=NOC(C(=O)NCc3ccco3)C2)cc1OC` (configuration not stated), the fluorescence intensity was 21200 (active).
In the case of `O=C(CSc1nnc(-c2c[nH]c3ccccc23)o1)c1ccccc1`, the fluorescence intensity is reported as 7930 (inactive).
With `CCC(=O)OCc1c(C(F)(F)F)nn(C)c1Oc1cccc(C(F)(F)F)c1` the fluorescence intensity was 18100 (active).
With `NC(=O)c1sc2nc3c(c(-c4ccccc4)c2c1N)CCC3` the fluorescence intensity was 24800 (active).
In the case of `Oc1ccc(-n2nnnc2SCc2c(F)cccc2Cl)cc1`, the fluorescence intensity is reported as 3260 (inactive).
For `COC(=O)c1sccc1NC(=O)c1ccc(Cl)cc1`, the fluorescence intensity was 2980 (inactive).
With `O=[N+]([O-])c1ccc(C2C3C(c4ccccc4)=NC4(CCCCC4)N32)cc1` (configuration not stated) the fluorescence intensity was 7680 (inactive).
For `COC(=O)c1[nH]c2ccccc2c1NS(=O)(=O)c1ccc(OC)cc1OC`, the fluorescence intensity was 20900 (active).
For `O=C1COc2ccc(NC(=O)N3CCN(c4ccc(F)cc4)CC3)cc2N1`, the fluorescence intensity was 22400 (active).
With `Cc1ccccc1-n1c(C)cc(/C=C2\NC(=O)NC2=O)c1C` the fluorescence intensity was 17400 (active).
For `CC(C)c1ccc(NC(=O)COC(=O)c2ccc(CN3CCCC3=O)cc2)cc1`, the fluorescence intensity was 3760 (inactive).
For `CCCCCn1nnnc1C1c2ccccc2C(=O)N1Cc1ccco1` (configuration not stated), the fluorescence intensity was 6010 (inactive).
In the case of `COCC(C)n1c(SCC(=O)NC2CCCCC2C)nc2ccccc2c1=O` (configuration not stated), the fluorescence intensity is reported as 2940 (inactive).
With `OC[C@@H]1CN(Cc2ccc3c(c2)OCO3)C[C@H](n2cnc3c(NCc4ccco4)ncnc32)O1` the fluorescence intensity was 3680 (inactive).
For `Cc1ccc(S(=O)(=O)NCC(=O)N(CC(=O)NC2CCCCC2)Cc2ccco2)cc1`, the fluorescence intensity was 3490 (inactive).
For `CCC(=NCCCO)c1c(O)n(-c2ccc(OC)cc2)c(=O)[nH]c1=O`, the fluorescence intensity was 3280 (inactive).
With `O=C(NCC(O)c1nc2ccccc2[nH]1)c1ccc(Br)cc1` (configuration not stated) the fluorescence intensity was 5430 (inactive).
With `CC/C(C)=N/Nc1nc2sc3c(c2c(=O)[nH]1)CC(C)(C)OC3` the fluorescence intensity was 3170 (inactive).
In the case of `COc1ccc(C(=O)NNC(=O)c2cnccn2)cc1[N+](=O)[O-]`, the fluorescence intensity is reported as 16500 (active).
With `CCCCC[C@H](C)N1C[C@@H](COCc2ccccc2)Oc2cc(N3CCC[C@@H]3CO)ccc2S1(=O)=O` the fluorescence intensity was 5890 (inactive).
For `CC(=O)Nc1ccc(NC(=O)CSCc2cnn(-c3ccccc3)c2-n2cccc2)cc1`, the fluorescence intensity was 21800 (active).
In the case of `CC(=O)Nc1ccc(NC(=O)CSc2nnc(COc3ccccc3C)n2CC2CCCO2)cc1` (configuration not stated), the fluorescence intensity is reported as 3370 (inactive).
In the case of `COC(=O)c1ccc(OCC(=O)NC(C)(C)C)cc1`, the fluorescence intensity is reported as 2670 (inactive).
With `Cc1c(C(=O)NCc2ccc(C#N)cc2)sc(=O)n1Cc1ccc(C(=O)N(C)C)cc1` the fluorescence intensity was 4330 (inactive).
In the case of `Cc1nc(-c2ccccc2)cn2c1nc1ccccc12`, the fluorescence intensity is reported as 2360 (inactive).
With `COc1ccc(C(=O)NCc2ccccc2C)cc1S(=O)(=O)NC1CCCC1` the fluorescence intensity was 3480 (inactive).
For `C[C@H]([C@@H](O)[C@@H](O)[C@@H](C)C(C)(C)C)[C@H]1CC[C@H]2C3CC[C@H]4C[C@H](OS(=O)(=O)O)[C@@H](OS(=O)(=O)O)C[C@]4(C)[C@H]3CC[C@]12C` (some centres not stated), the fluorescence intensity was 4680 (inactive).
With `COc1ccc(NC(=O)CN(C)S(=O)(=O)c2ccccc2)cc1OC` the fluorescence intensity was 16600 (active).
For `COc1ccc([C@H]2CC(=O)C[C@@H](CCn3cc(CC4CCCC4)nn3)O2)cc1`, the fluorescence intensity was 5900 (inactive).
In the case of `C=CCn1c(SCC(=O)NCC2CCCO2)nc2sc(C)c(C)c2c1=O` (configuration not stated), the fluorescence intensity is reported as 5940 (inactive).
With `CC(OC(=O)CNC(=O)c1ccco1)C(=O)Nc1ccc(Cl)cn1` (configuration not stated) the fluorescence intensity was 4920 (inactive).
With `Cc1cccc2cc(CN(Cc3nnnn3Cc3ccccc3)C3CCCC3)c(=O)[nH]c12` the fluorescence intensity was 7870 (inactive).
For `Cc1ccc(NS(=O)(=O)c2c(C)[nH]c(=O)[nH]c2=O)cc1C`, the fluorescence intensity was 10900 (inactive).
In the case of `O=C1CCC(=O)N1CCC(=O)N(C(=O)NC1CCCCC1)C1CCCCC1`, the fluorescence intensity is reported as 3950 (inactive).
For `COc1cc(N2CCCC2)c(OC)cc1/C=C(/C#N)c1cccc(Br)c1`, the fluorescence intensity was 20000 (active).
With `CCCCCc1c(-c2cccc(Br)c2)ncn1CCc1ccccc1OC` the fluorescence intensity was 5900 (inactive).
For `O=C(NCc1ccc(F)cc1)C1CCC(CNc2c(N3CCOCC3)c(=O)c2=O)CC1` (configuration not stated), the fluorescence intensity was 4840 (inactive).
With `COc1ccc(CCN(C(=O)COc2ccccc2)c2nc(-c3ccccc3)cs2)cc1OC` the fluorescence intensity was 21300 (active).
In the case of `C/C(=N\O)C1(C)N(O)C(C)(C)C(c2ccc(Br)cc2)=[N+]1[O-]` (configuration not stated), the fluorescence intensity is reported as 25600 (active).
With `CC(=O)NC(c1cccc(F)c1)c1nc(-c2cccc(F)c2)cs1` (configuration not stated) the fluorescence intensity was 2910 (inactive).
With `Cc1c(C=O)c2ccccn2c1C(=O)c1ccncc1` the fluorescence intensity was 20400 (active).
In the case of `Cc1ccc(C(=O)Nc2ccccc2C(=O)NC2CCCCC2)cc1S(=O)(=O)N1CCOCC1`, the fluorescence intensity is reported as 16600 (active).
In the case of `CN(C)/C=C/c1c(C#N)c(=O)ncn1Cc1ccccc1`, the fluorescence intensity is reported as 22600 (active).
For `COc1ncnc2c1ncn2CCCNCCN1CCOCC1`, the fluorescence intensity was 3370 (inactive).
With `Cc1ccc(C(c2nnnn2CS(=O)(=O)c2ccc(C)cc2)N2CCC(C)CC2)cc1` (configuration not stated) the fluorescence intensity was 4360 (inactive).
In the case of `CC(=O)Nc1cccc(-c2ccnc3c2CC(C)(C(=O)NCc2ccco2)O3)c1` (configuration not stated), the fluorescence intensity is reported as 3800 (inactive).
For `C=CCn1c(CNC(=O)c2ccco2)nnc1SCC(=O)c1ccc(OC)cc1`, the fluorescence intensity was 3770 (inactive).
In the case of `O=C(NCC1CCCO1)/C(=C/c1ccc(Cl)cc1)NC(=O)c1ccccc1` (configuration not stated), the fluorescence intensity is reported as 2550 (inactive).
With `CCOC(=O)c1cnc(SCC(=O)Nc2cccc(OC)c2)nc1N` the fluorescence intensity was 24000 (active).
In the case of `O=C(NC(c1ccc(Cl)cc1)c1cnccn1)C1CCN(Cc2ccc(Cl)cc2)CC1` (configuration not stated), the fluorescence intensity is reported as 4620 (inactive).
In the case of `COc1ccc(NC(=O)C2(C)Cc3c(-c4ccc(C(N)=O)cc4)ccnc3O2)cc1` (configuration not stated), the fluorescence intensity is reported as 3540 (inactive).
With `CCCC/C=C/c1cccc2nncn12` the fluorescence intensity was 3130 (inactive).
For `CN(C)Cc1c(O)ccc2occ(C(O)c3ccccc3)c12` (configuration not stated), the fluorescence intensity was 2380 (inactive).
In the case of `NNC(=O)CSc1nnc(-c2ccccc2)n1-c1ccccc1`, the fluorescence intensity is reported as 3710 (inactive).
In the case of `Cc1c(C=O)c2ccccc2n1CC(=O)O`, the fluorescence intensity is reported as 4440 (inactive).
For `CCOC(=O)CN(C(=O)CN1CCOCC1)c1ccc(Br)cc1`, the fluorescence intensity was 16500 (active).
For `COC(=O)c1ccc(CN2C(=O)C(Cc3ccccc3)ON=C2c2ncccc2C)o1` (configuration not stated), the fluorescence intensity was 4970 (inactive).
In the case of `CCCCOC(=O)Nc1nnc(CC(=O)NCc2ccccc2)s1`, the fluorescence intensity is reported as 3980 (inactive).
With `CCn1c(SCC(=O)NC2CC2)nnc1-c1ccncc1` the fluorescence intensity was 4270 (inactive).
With `Cc1ccc(N(Cc2cc(=O)[nH]c3ccccc23)C(=O)CCl)cc1` the fluorescence intensity was 3750 (inactive).
With `CC(C)[C@@H](C(=O)OCC(=O)c1ccc2c(c1)NC(=O)CO2)N1C(=O)c2ccccc2C1=O` the fluorescence intensity was 3880 (inactive).
With `Cc1cccc(CN2CCN(C3CN(Cc4cn(Cc5cc(C)cc(C)c5)nn4)S(=O)(=O)C3)CC2)c1` (configuration not stated) the fluorescence intensity was 4640 (inactive).
For `CC(=O)Nc1ccc(S(=O)(=O)NC2Cc3ccccc3C2)cc1`, the fluorescence intensity was 4250 (inactive).
In the case of `Cc1ccc2sc(N(CCN(C)C)C(=O)/C=C/c3cccs3)nc2c1C`, the fluorescence intensity is reported as 4390 (inactive).
